Our source for the max response values is PubChem BioAssay (NCATS).

Structures are written as SMILES. Several values for one entry are separate records, joined by “and”; a condition that tells them apart may be missing. Identical values can stand only once. Records with an inconclusive call do not appear. Values without a mark were called inactive. The call rests on the fitted dose curve; in most records, active means well fitted inhibition curve with a large enough effect; inconclusive means small, poorly fitted or top-dose-only effect; inactive means flat fitted curve, though single readings scatter.
On the % scale 0 is the no-effect control and ±100 the full control effect.

For the experiment, the system named is KB-3-1. Kind of experiment: Cytotoxic Profiling of Annotated Libraries Using Quantitative High-Throughput Screening (AID 1296008). Further: nearly all actives have a fitted effect of over 60% in size. The settings on record: Five cell lines viability, CellTiter-Glo ATP luminescence, 48-72 h; max response: stronger effect = lower value. The procedure, abridged:
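Cells exposed to compounds for 48 or 72 hr at 37 degrees Celsius. Viability read as ATP-coupled luminescence with CellTiter-Glo after 10 min at room temperature.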
For orientation: In ATP-based viability assays light output follows the ATP content of the culture.
Take `O=C(CO)[C@@H](O)[C@H](O)[C@@H](O)C(=O)O`: the max response is -10%.

As to `OC[C@@H](O)C(O)[C@H](O)CO`, the max response is 2.54%.

`O=C(CCCN1CCC(C(=O)c2ccc(F)cc2)CC1)c1ccc(F)cc1`: the max response is 33.7%.

Consider `CCCC(=O)Nc1c(I)cc(I)c(CC(CC)C(=O)O)c1I` (stereo not given), for which the max response is -4.08%.

Regarding `C[C@@H]1C[C@H]2[C@@H]3CCC4=CC(=O)C=C[C@]4(C)[C@@]3(F)[C@@H](O)C[C@]2(C)[C@@]1(O)C(=O)COC(=O)c1cccc(S(=O)(=O)O)c1`, the max response was 21.4%.

For `NC(=O)C1c2ccccc2CCc2ccccc21`, the max response was 5.54%.

For `CCCCC/C=C\CCC(=O)N[C@H]1[C@H](Oc2c3cc4cc2Oc2ccc(cc2Cl)[C@@H](O[C@@H]2O[C@H](CO)[C@@H](O)[C@H](O)[C@H]2NC(C)=O)[C@@H]2NC(=O)[C@H](NC(=O)[C@@H]4NC(=O)[C@H]4NC(=O)[C@@H](Cc5ccc(c(Cl)c5)O3)NC(=O)[C@H](N)c3ccc(O)c(c3)Oc3cc(O)cc4c3)c3ccc(O)c(c3)-c3c(O[C@H]4O[C@H](CO)[C@@H](O)[C@H](O)[C@@H]4O)cc(O)cc3[C@@H](C(=O)O)NC2=O)O[C@H](CO)[C@@H](O)[C@@H]1O`, the max response is -12.7%.

For the compound `CC(CCc1ccc(O)cc1)NCC(O)c1ccc(O)cc1` (stereo not given), the max response is 9.04%.

On to `CO/N=C(\C(=O)N[C@@H]1C(=O)N2C(C(=O)[O-])=C(C[n+]3cccc4c3CCC4)CS[C@H]12)c1csc(N)n1`, for which the max response was -1.98%.

As for `CCC(O)c1ccccc1` (stereo not given), the max response is 7.91%.

With `COc1c(O[C@@H]2O[C@H](CO)[C@@H](O)[C@H](O)[C@H]2O)cc2c(c1OC)-c1ccc(SC)c(=O)cc1[C@@H](NC(C)=O)CC2`, the max response was 48.2%.

`O=C(O)CCCC/C=C(\c1ccccc1)c1cccnc1`: the max response was -9.78%.

Consider `CCN(CC)CCOc1ccc2nc(N(C)C)sc2c1`, for which the max response was -23.9%.

Take `C=CC[N@@+]12CC[C@@]34c5ccccc5N5/C=C6/[C@H]7C[C@H]8[C@@]9(CC[N@@+]8(CC=C)C/C7=C/CO)c7ccccc7N(/C=C(/[C@@H](C[C@@H]31)/C(=C\CO)C2)[C@H]54)[C@@H]69`: the max response was 19.7%.

As for `CC(=O)OCC1=C(C(=O)O)N2C(=O)[C@@H](NC(=O)Cc3ccccc3)[C@H]2SC1`, the max response is -5.45%.

Turning to `CC[C@@H](C)[C@H](N)C(=O)O`, the max response is -7.63%.

Take `CO/N=C(\C(=O)N[C@@H]1C(=O)N2C(C(=O)[O-])=C(C[n+]3ccc(N)n3CCO)CS[C@H]12)c1csc(N)n1`: the max response is 5.24%.

`CC(=O)[O][Al][O]C(C)=O`: the max response is -5.29%.

Regarding `CC/C=C\C/C=C\C/C=C\CCCCCCCC(=O)O`, the max response is -1.86%.

Regarding `CCCCCCCCCCCC(=O)OCC(O)CO` (stereo not given), the max response was 4.65%.

As to `O=[N+]([O-])O[C@@H]1CO[C@H]2[C@@H]1OC[C@@H]2O`, the max response was -3.81%.

Turning to `C[C@@H]1NC(=O)[C@@H](N)CNC(=O)[C@H](C2CCNC(N)=N2)NC(=O)/C(=C/NC(N)=O)NC(=O)[C@H](CNC(=O)C[C@@H](N)CCCN)NC1=O` (stereo not given in full), the max response is -2.35% and -9.97%.

Consider `CC(=O)N=c1sc(S(N)(=O)=O)nn1C`, for which the max response is 21.5%.

As for `CCCCC(O)c1ccccc1` (stereo not given), the max response is 6.09%.

Consider `CN(C)C(=O)CCSC(SCCC(=O)O)c1cccc(/C=C/c2ccc3ccc(Cl)cc3n2)c1` (stereo not given), for which the max response was -15.2%.

As for `CCCOC(=O)c1ccccc1O`, the max response was -1.94%.

Regarding `CC(C)C[C@@H](NC(=O)[C@@H](O)[C@H](N)Cc1ccccc1)C(=O)O`, the max response is 11%.

For `COC(=O)c1ccccc1O`, the max response was -4.17%.

As for `O=P(O)(O)OP(=O)(O)OP(=O)(O)O`, the max response was -3.72%.

Take `CC[C@@H](C(=O)[C@@H](C)[C@@H](O)[C@H](C)[C@@H]1O[C@@H]([C@@H](CC)C(=O)O)CC[C@@H]1C)[C@H]1O[C@]2(C=C[C@@H](O)[C@]3(CC[C@@](C)([C@H]4CC[C@](O)(CC)[C@H](C)O4)O3)O2)[C@H](C)C[C@@H]1C`: the max response is -24.3%.

As for `O=C(O)[C@H]1CN(C/C=C/P(=O)(O)O)CCN1`, the max response was 9.65%.

`CC(=NCc1ccccc1)c1ccccc1O`: the max response was -11.4%.

As for `CC[C@H](CC[C@@H](C)[C@H]1CC[C@H]2[C@@H]3CC=C4C[C@@H](O)CC[C@]4(C)[C@H]3CC[C@]12C)C(C)C`, the max response was -4.33%.

On to `CCCC(CCC)C(=O)OC1C[C@H]2CC[C@@H](C1)[N+]2(C)C` (stereo not given in full), for which the max response was 11.2% and 16.2%.

Take `CN[C@@H]1[C@@H](O)[C@@H](O[C@@H]2[C@@H](O)[C@H](OC3OC(CN)=CCC3N)[C@@H](N)C[C@H]2N)OC[C@]1(C)O` (stereo not given in full): the max response is -18.5%.

For `CCCCCCCCCCCCCCCCCC(=O)OCC(C)O` (stereo not given), the max response was -14.3%.

For the compound `CC[C@H](C)[C@@H]1NC(=O)[C@H](Cc2ccc(O)cc2)NC(=O)[C@@H](N)CSSC[C@@H](C(=O)N2CCC[C@H]2C(=O)N[C@@H](CC(C)C)C(=O)NCC(N)=O)NC(=O)[C@H](CC(N)=O)NC(=O)[C@H](CCC(N)=O)NC1=O`, the max response was 3.76%.

As for `CS(=O)(=O)c1ccc([C@@H](O)[C@@H](COC(=O)CN)NC(=O)C(Cl)Cl)cc1`, the max response is -15.1%.

Consider `O=C(O)[C@@H]1C[C@H](CP(=O)(O)O)CCN1`, for which the max response was 23.4%.

As for `Cc1cc(C(=O)NCCc2ccc(S(=O)(=O)NC(=O)NN3CCCCCC3)cc2)no1`, the max response is 8.89%.
